Sampled rows, rich in hits. Any-hit rate of the full collection: about 3.4%.
Vif imaging = blocks HIV Vif function; HEK293T cells, Vif self-association by quenched fluorescence, imaging, 24 h; 340,000 compounds, 0.35% hits; inhibition, % at 7.49 µM; AID 602346; in the data active = inhibition above about 50%, passing the limit was not always enough
esBAF inh = SWI/SNF esBAF complex inhibition. mouse ES cells, Bmi1-luciferase knock-in reporter, 24 h; 100% = twice the neutral-well signal. reporter increase, % at 12.5 µM. 350,000 compounds, 2% hits. AID 602393; in the data active = activation above about 40%;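 note: 0% = median of the plate's neutral control wells and 100% = double that signal; a rise in the Bmi1 reporter signal indicates esBAF inhibition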
HSF1 activator = increases HSF-1 driven luciferase reporter signal; NIH3T3-HGL HSF-1 luciferase reporter, MG132, 8 h; 100% = twice DMSO control signal; activation, % at 9 µM; 300,000 compounds, 1.7% hits;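 active = mean replicate activation of at least 50% with a set share of replicates each reaching 50%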;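 note: 0% = median of the neutral control wells and 100% = twice that signal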
HSF1 inh = HSF1 inhibition; NIH3T3-HGL HSE-luciferase, MG132-induced, luminescence 8 h; hits give low values; 300,000 compounds, 0.77% hits; activity change, negative = inhibition, % at 7.5 µM (by protocol); AID 2098;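 active = more than half of replicate wells show activity change below -50%, luminescence cut by over half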;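 note: luciferase reports HSF-1 transcriptional activity via heat shock element; 0% = median of DMSO wells and -100% = zero luminescence signal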
* hit, by the source's call.

For O=C(CCc1ccccc1)Nc1ccc(F)cc1F the results were Vif imaging 4 and esBAF inh 66*.
Screening O=C(CCS(=O)(=O)c1ccccc1)Nc1ccc(-c2nc3ccccc3s2)cc1 returned Vif imaging 6, esBAF inh -43, HSF1 activator 58* and HSF1 inh 14.
Screening CC(C)=CCc1c(O)cc2c(=O)c3ccc(O)cc3oc2c1O returned Vif imaging -13, esBAF inh 59*, HSF1 activator -37 and HSF1 inh -37.
`CCc1ccc(C(C)NC(=O)c2ccc3c(c2)OCO3)cc1` (configuration not stated) gave Vif imaging 2, HSF1 activator 2 and HSF1 inh 11.
For CC(C)[C@H](NC(N)=O)C(=O)NNC(=O)COc1cccc(C(F)(F)F)c1 the results were Vif imaging -1, esBAF inh -10, HSF1 activator 142* and HSF1 inh 88.
Cc1cc(C(=O)CSc2ccccc2)cc(C)c1O was read as Vif imaging -5, esBAF inh 68*, HSF1 activator 27 and HSF1 inh 30.
CC(=O)c1ccc(NC(=S)N2C(C)CCCC2C)cc1 (configuration not stated) was read as HSF1 activator 59* and HSF1 inh 17.
For COc1ccc(/C=C/C(=O)Nc2ccccc2C(=O)N2CCCC2)cc1 the results were Vif imaging -16, esBAF inh 56*, HSF1 activator -14 and HSF1 inh -18.
Screening C[C@@H]1CN([C@H](C)CO)C(=O)CCCn2nncc2CO[C@H]1CN(C)C(=O)Nc1ccccc1 returned esBAF inh 5.
Screening CC(C)[C@H](N)C(=O)NC[C@H]1CC[C@H](C(=O)N[C@@H](Cc2ccccc2)C(=O)O)CC1 returned Vif imaging -12, esBAF inh 0, HSF1 activator -69 and HSF1 inh -63*.
`Cn1c(=O)oc2cc(S(=O)(=O)NCCC(=O)NC3CCCc4ccccc43)ccc21` (configuration not stated) gave Vif imaging -1, esBAF inh -4, HSF1 activator 3 and HSF1 inh -1.
`Cc1noc(C)c1NC(=O)N(C)C[C@H]1Oc2ccc(NC(=O)Cc3cn(C)c4ccccc34)cc2CC(=O)N([C@@H](C)CO)C[C@H]1C` gave esBAF inh -2.
C[C@@H]1CCCCO[C@@H](CN(C)S(=O)(=O)c2cccs2)[C@H](C)CN([C@@H](C)CO)C(=O)c2cc(NC(=O)Nc3ccccc3)ccc2O1 was read as esBAF inh -3.
CC(C)Cn1c(SCC#N)nc2ccccc2c1=O was read as Vif imaging 16, esBAF inh -8, HSF1 activator 7 and HSF1 inh 4.
Fc1ccccc1NC(=S)NCCc1ccc(Cl)cc1 was read as Vif imaging -6 and esBAF inh 59*.
Screening CCO/C(C)=N/Oc1cccc(N(C)C)c1 returned Vif imaging -2 and esBAF inh 32.
For c1ccc(-c2nc(NCc3cccnc3)c3oc4ccccc4c3n2)cc1 the results were Vif imaging -4, esBAF inh 5, HSF1 activator 76* and HSF1 inh 55.
Screening O=C(Nc1nnc(-c2cccnc2)s1)c1cccs1 returned Vif imaging 3, esBAF inh 30, HSF1 activator 4 and HSF1 inh 2.
`O=C(CC1CCCC1)Nc1nc2ccccc2[nH]1` gave Vif imaging 13, esBAF inh 62*, HSF1 activator 15 and HSF1 inh 23.
Screening CCC(=O)Nc1ccc2c(c1)OC[C@H](C)N(Cc1cccc(F)c1)C[C@@H](C)[C@H](OC)CN(C)C2=O returned esBAF inh 4.
For N#CC1(c2ccc(NC(=O)c3ccccc3)cc2)CCCC1 the results were Vif imaging 4, esBAF inh 19, HSF1 activator 40 and HSF1 inh 36.
For CC(C)NC(=O)N[C@H]1C=C[C@H](CC(=O)NCCCN(C)C)O[C@@H]1CO the results were esBAF inh 1.
For C[C@H]1CN([C@@H](C)CO)C(=O)Cc2cc(NC(=O)Cn3cnnn3)ccc2O[C@@H]1CN(C)Cc1ccc(C(=O)O)cc1 the results were esBAF inh -2.
COc1cc(OC)cc(C(=O)Nc2nnc(NC(=S)Nc3ccccc3)s2)c1 was read as Vif imaging -9, HSF1 activator -12 and HSF1 inh -6.
For COc1ccc(NC(=O)Nc2ccc3c(c2)C(=O)N([C@H](C)CO)C[C@@H](C)[C@@H](CN(C)C(=O)Nc2ccc(OC)cc2)O3)cc1 the results were esBAF inh 1.
Screening COc1ccc(C(F)(F)F)cc1NC(=O)c1nc2nc(C)cc(C(F)F)n2n1 returned Vif imaging 18, esBAF inh -9, HSF1 activator 17 and HSF1 inh -1.
For O=C1C=C(Nc2ccccc2)C(=O)c2ccccc21 the results were Vif imaging -10, esBAF inh 5, HSF1 activator 96* and HSF1 inh 61.
For Cc1ccc(CN2C(=O)C(Cc3ccccc3)Nc3ncnc(N4CCN(c5ccccc5)CC4)c32)cc1 (configuration not stated) the results were Vif imaging -6, esBAF inh -3, HSF1 activator 25 and HSF1 inh 6.
COc1ccc(Nc2ccc(Cl)nn2)cc1 was read as Vif imaging -2, esBAF inh 14, HSF1 activator 6 and HSF1 inh -3.
For CC(C)NC(=O)Nc1ccc2c(c1)C(=O)N([C@@H](C)CO)C[C@H](C)[C@H](CN(C)Cc1ccc(C(=O)O)cc1)OCCCC[C@@H](C)O2 the results were esBAF inh -4.
Screening O=C(C[C@@H]1CC[C@@H]2[C@H](COC[C@H](O)CN2C(=O)c2cnccn2)O1)NCc1ccc(F)cc1 returned esBAF inh 2.
`CO[C@@H]1CN(C)C(=O)c2ccc(NC(=O)NC(C)C)cc2OC[C@@H](C)N(Cc2cncnc2)C[C@H]1C` gave esBAF inh -1.
`N#Cc1c(NC(=O)CSc2nnc(-c3ccccc3)o2)sc2c1CCCC2` gave Vif imaging -2, HSF1 activator 76* and HSF1 inh 52.
Screening CCOc1cc(/C=N/Nc2nnc(C)n2N)ccc1O returned Vif imaging -10, esBAF inh -4, HSF1 activator 58* and HSF1 inh 31.
`CO[C@H]1CC[C@H]2CCN(C)C(=O)[C@H](C)[C@@H](OC)CN(C)C(=O)c3cc(C#N)ccc3OC[C@H]1O2` gave esBAF inh -4.
`C=CCN1N=C(/C=C/c2ccc(C)cc2)CCC1=O` gave Vif imaging 15, esBAF inh 56*, HSF1 activator 42 and HSF1 inh 27.
`CCC(=O)Nc1ccc(NC(=O)CSc2nnnn2C(C)C)cc1` gave Vif imaging 1, esBAF inh 0, HSF1 activator -7 and HSF1 inh -2.
For O=C1/C(=C\c2ccco2)CCC/C1=C\c1ccco1 the results were Vif imaging -5, esBAF inh 77*, HSF1 activator 17 and HSF1 inh 14.
